{"source": "PubChem BioAssay AID1851", "about": "(National Center for Advancing Translational Sciences (NCATS), 2009)", "note": "Hit rate of the full screen: of about 16,000 compounds, about 5,100 (32%) were called active. Another 25% or so got no clear call; they are omitted. The list shows a part of the results. Values without a mark were called inactive. Calls come from the whole dose curve; as a rule, active = well fitted curve in the direction sought with a large enough effect; inconclusive = small, poorly fitted or top-dose-only effect, or effect the other way; inactive = no such curve, though single readings can be large or run the other way. % is set by controls: 0 for no effect and ±100 for the full control effect."}
{"molecular_target": "Cytochrome P450 3A4 (Homo sapiens) (UniProt P08684)", "sequence (P08684 whole entry, looked up)": "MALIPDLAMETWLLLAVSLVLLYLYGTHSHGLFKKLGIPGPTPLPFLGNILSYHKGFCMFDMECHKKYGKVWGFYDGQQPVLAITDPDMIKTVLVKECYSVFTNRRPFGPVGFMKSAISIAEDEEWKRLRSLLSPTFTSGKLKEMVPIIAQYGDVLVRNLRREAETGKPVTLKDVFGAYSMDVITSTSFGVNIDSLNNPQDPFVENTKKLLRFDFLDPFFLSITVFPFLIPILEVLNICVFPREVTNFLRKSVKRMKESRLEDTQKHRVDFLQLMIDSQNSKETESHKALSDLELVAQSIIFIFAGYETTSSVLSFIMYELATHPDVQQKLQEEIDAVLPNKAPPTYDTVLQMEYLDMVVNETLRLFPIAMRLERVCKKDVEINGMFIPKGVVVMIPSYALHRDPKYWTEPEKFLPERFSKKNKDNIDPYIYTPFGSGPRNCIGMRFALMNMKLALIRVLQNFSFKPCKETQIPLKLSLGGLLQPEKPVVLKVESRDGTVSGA", "assay": "Cytochrome panel assay with activity outcomes", "settings": "recombinant CYP, pro-luciferin dealkylation, luminescence, p450-cyp3a4; series mostly up to 57.1 µM; activity, negative = inhibition: at the top concentration", "description": "The P450 gene superfamily is involved in the metabolism and clearance of xenobiotics. This assay used various human CYP P450 isozymes to measure the dealkylation of various pro-luciferin substrates to luciferin. The luciferin is then measured by luminescence after the addition of a luciferase detection reagent. Pro-luciferin substrate concentration in the assay was equal to its KM for its CYP P450 isozyme. Inhibitors and some substrates limit the production of luciferin, and decrease measured luminescence.\nNCGC Assay Protocol Summary:\n1, Reagent, 2 uL, Isozyme and Pro-Luciferin\n2, Library compounds, 23 nl, 40 uM to 0.24 nM dilution series\n3, Controls, 23 nl, Isozyme specific inhibitor\n4, Reagent, 2 uL, NADPH regeneration solution\n5, Incubation time, 60 min, Isozyme specific temperature\n6, Reagent, 4ul, Detection reagent\n7, Incubation time, 20 min, Isozyme specific temperature\n8, Detection, 1 sec, ViewLux luminescent read\nThe luciferase-based P450-GloTM Screening Systems were obtained from Promega (Madison, WI) for CYP 1A2 (V9770), CYP 2C9 (V9790), CYP2 C19 (V9880), CYP 2D6 (V9890), and CYP 3A4 Luciferin-PPXE (V9910) and were adapted for 1,536-well microplates and an automated protocol. The control compounds furafylline for 1A2 (F124), sulfaphenazole for CYP 2C9 (S0758), ketoconazole for CYP 2C19 (K1003), quinidine for 2D6 (Q3625), and ketoconazole for 3A4 (K1003) were purchased from Sigma Aldrich (St. Louis, MO). Recombinant P450 enzymes were obtained from baculovirus constructs expressed in insect cells (BD/Gentest).\nMedium-binding white solid Kalypsys plates used. Mixtures kept on ice. 1A2: 10 nM 1A2, 100 uM Luc-ME, 100 mM KPO4; 2C9: 10 nM 2C9, 100 uM Luc-H, 25 mM KPO4; 2C19: 5 nM 2C19, 10 uM Luc-H EGE, 50 mM KPO4; 2D6: 5 nM 2D6, 30 uM Luc-ME EGE, 100 mM KPO4; 3A4: 10 nM, 25 uM Luc-PPXE. All amounts are reflected in their final concentration, working concentration is 2x.\nNADPH regeneration solution: 1.3 mM NADP+, 3.3 mM glucose-6-phosphate, 3.3 mM MgCl2, 0.4 U/mL glucose-6-phosphate dehydrogenase for all isozymes, 200 mM KPO4 for 3A4. Mixture prepared at RT but kept on ice during automated run.\nRT incubation in auxilliary plate hotel for 1A2, 2D6, and 3A4; 37C for 2C9 and 2C19.\nKeywords: P450, CYP1A2, CYP2C19, CYP2C9, CYP2D6, CYP3A4, Luciferase, MLSMR, MLSCN, NIH Roadmap, qHTS, NCGC"}
{"smiles": "[Cu].[O-]/N=C1/C(=[OH+])Nc2ccccc21.[O-]Nc1c(O)[nH]c2ccccc12", "activity, negative = inhibition": "1.34% [at 11.4 µM]"}
{"smiles": "O=c1ccc(NS(=O)(=O)c2ccc(Cl)cc2)cn1Cc1ccc(Cl)c(Cl)c1", "AC50": "5.62 µM (active)"}
{"smiles": "CCO/C(C)=N/n1c2nc3ccccc3nc2c2c(=O)n(CC(C)C)c(C)nc21", "AC50": "28.2 µM (active)"}
{"smiles": "Cc1cc(=O)oc(C)c1C(=O)NCc1ccccn1", "activity, negative = inhibition": "-10.8%"}
{"smiles": "CCC1(C)Cc2c(sc3nnn(CC(=O)Nc4cccc5ccccc45)c(=O)c23)CO1", "note": "(stereo not given)", "AC50": "10 µM (active)"}
{"smiles": "O=C(CSc1nc2ccccc2s1)N1c2ccccc2Sc2ccccc21", "AC50": "11.2 µM (active)"}
{"smiles": "COC(=O)CNC(=O)/C=C/c1ccc(OC)cc1", "activity, negative = inhibition": "-5.5%"}
{"smiles": "Nc1nonc1-c1noc(CCCN2C(=O)c3ccccc3C2=O)n1", "AC50": "7.94 µM (active)"}
{"smiles": "O=C(O)/C=C\\C(=O)Nc1cccc2c1-c1ccccc1C2=O", "activity, negative = inhibition": "-10.9% [at 11.4 µM]"}
{"smiles": "C[n+]1ccc(/C=C/c2ccc(Br)cc2)cc1", "activity, negative = inhibition": "-7.44%"}
{"smiles": "COc1ccc2[nH]cc(CCNc3nc(-c4ccoc4)nc4ccccc34)c2c1", "AC50": "3.16 µM (active)"}
{"smiles": "COC(=O)C1CC1C(NC(=O)[C@H]1CCCCN1)c1ccccc1", "note": "(stereo not given in full)", "AC50": "10 µM (active)"}
{"smiles": "CC(=O)N1CCC2(CC1)CN(C(=O)Nc1cccc(C#N)c1)C2", "activity, negative = inhibition": "-13.8%"}
{"smiles": "O=C(c1ccco1)N1CCN(C(=O)c2nn3cccnc3c2Cl)CC1", "activity, negative = inhibition": "21.1%"}
{"smiles": "O=C(CN1C(=O)NC2(CCCC2)C1=O)NCCC1=CCCCC1", "activity, negative = inhibition": "-28.6%"}
{"smiles": "C/C(CCN1CCCc2nc(C)c(C)cc21)=N\\OC[C@@H](O)[C@@H]1O[C@@H]2OC(C)(C)O[C@@H]2[C@H]1O", "activity, negative = inhibition": "-10.8% [at 11.4 µM]"}
{"smiles": "CCOC(=O)c1cc(-c2ccc(Cl)cc2)nc2c1c(C)nn2CCC#N", "AC50": "25.1 µM (active)"}
{"smiles": "COCCn1c(=O)c(C)nc2cnc(N3CCN(C)CC3)nc21", "activity, negative = inhibition": "2.49%"}
{"smiles": "CCCN(CCC)S(=O)(=O)c1ccc(C(=O)O)cc1", "AC50": "inactive"}
{"smiles": "CCOc1[nH]n(-c2ccc(Cl)cc2)c(=O)c1C=Nc1ccc(Cl)cc1", "activity, negative = inhibition": "-6.06%"}
{"smiles": "CN(C)c1ccc(-c2nc(N(C)C)c3ccccc3n2)cc1", "AC50": "12.6 µM (active)"}
{"smiles": "CCC(=O)NNC(=O)CCC(=O)Nc1ccccc1", "activity, negative = inhibition": "0.807%"}
{"smiles": "CC1CN(C2CCN(C(=O)c3cccc(Cl)c3)CC2)CC(C)O1", "note": "(stereo not given)", "activity, negative = inhibition": "20.4%"}
{"smiles": "CN(C)/C=C/C(=O)c1ccc(Cl)cc1", "activity, negative = inhibition": "-19.9%"}
{"smiles": "O=C(CSc1nnc(CNc2ccc(F)cc2)o1)OC1CCCCC1", "AC50": "28.2 µM (active)"}
{"smiles": "CN(C)CCCc1c2ccccc2nc2ccc(Cl)cc12", "activity, negative = inhibition": "-1.41% [at 11.4 µM]"}
{"smiles": "OCc1ccc(-c2nn(Cc3ccccc3)c3ccccc23)o1", "AC50": "12.6 µM (active)"}
{"smiles": "O=C(CCCN1C(=O)c2cccc3cccc(c23)C1=O)N1CCc2ccccc2C1", "AC50": "5.01 µM (active)"}
{"smiles": "CCC(=O)Nc1cccc(NC(=O)c2cccc([N+](=O)[O-])c2)c1", "AC50": "22.4 µM (active)"}
{"smiles": "CC(C)Oc1ccc(C(=O)Nc2ccc(NC(=O)c3ccco3)c(Cl)c2)cc1", "activity, negative = inhibition": "-24.4%"}
{"smiles": "CCC(C)NC(=O)c1ccccc1NC(=O)Nc1ccccc1", "note": "(stereo not given)", "activity, negative = inhibition": "-20%"}
{"smiles": "CCSc1nc2c(c(=O)[nH]1)C(c1ccccn1)C1=C(CC(C)(C)CC1=O)N2", "note": "(stereo not given)", "activity, negative = inhibition": "-27.4%"}
{"smiles": "CC#CCCCC(=O)Nc1ccc(C(=O)O)cc1", "activity, negative = inhibition": "-7.69%"}
{"smiles": "COCCCNC(=O)/C=C/c1ccc(Cl)cc1", "activity, negative = inhibition": "-5.86%"}
{"smiles": "CC(C)OC(=O)c1cc2c(ccn2C)n1CC(=O)N1CCC(Cc2ccccc2)CC1", "AC50": "7.08 µM (active)"}
{"smiles": "CCOc1cc(CNc2ccc(OC)cc2)cc(Br)c1OCC(=O)NC(C)(C)C", "AC50": "15.8 µM (active)"}
{"smiles": "O=C(c1csnn1)N1CCC2(CC1)CN(Cc1cc(C(F)(F)F)cc(C(F)(F)F)c1)C2", "activity, negative = inhibition": "-23.4%"}
{"smiles": "C[C@@H](C(=O)NCc1nc2ccccc2[nH]1)[C@@H]1C[C@@]1(C)[C@@H](NC(=O)OCc1ccccc1)c1ccccc1", "AC50": "1 µM (active)"}
{"smiles": "Cn1ncc(Cl)c1C(=O)Nc1cccnc1", "activity, negative = inhibition": "-16%"}
{"smiles": "N[C@@H](CSCc1ccc(I)cc1)C(=O)O", "activity, negative = inhibition": "-8.11% [at 11.4 µM]"}
{"smiles": "COc1cc(NC(=O)c2c(F)cccc2F)nc(OC)n1", "activity, negative = inhibition": "-27.2%"}
{"smiles": "CCCNC(=O)OC[C@@H]1O[C@H](CCO/N=C(\\C)CCN2CCc3nc(-c4ccccc4)c(-c4ccccc4)cc3C2)C=C[C@@H]1Oc1ccc(OC)cc1", "AC50": "3.16 µM (active)"}
{"smiles": "CCn1c(SCc2ccc(C#N)cc2)nnc1-c1ccc(S(=O)(=O)N2CCCCC2)cc1", "activity, negative = inhibition": "16.3%"}
{"smiles": "Cc1[nH]c(N)nc(=S)c1CCC(=O)O", "activity, negative = inhibition": "-2.07% [at 11.4 µM]"}
{"smiles": "COc1cc(CC(=O)OC2CCOC2=O)cc(OC)c1OC", "note": "(stereo not given)", "activity, negative = inhibition": "-12.8%"}
{"smiles": "Cc1cc(OCC(F)(F)C(F)(F)C(F)(F)C(F)(F)C(F)(F)C(F)F)nc(N)n1", "activity, negative = inhibition": "-27.6%"}
{"smiles": "COc1ccc([N+](=O)[O-])cc1NCc1ccccc1C", "AC50": "12.6 µM (active)"}
{"smiles": "CC1CCCN(CC(O)COCC2COc3ccccc3O2)C1", "note": "(stereo not given)", "activity, negative = inhibition": "-2.38%"}
{"smiles": "O=C(CN1C(=O)NC2(CCCCCC2)C1=O)N1CCN(S(=O)(=O)c2ccc(Cl)cc2)CC1", "AC50": "6.31 µM (active)"}
{"smiles": "CCCCCCCC/C=C\\CCCCCCCC(=O)N[C@@H](CO)Cc1ccc(O)cc1", "AC50": "10 µM (active)"}
